Screening data as filed in PubChem.
ATXN viability = Viability Counterscreen for Primary qHTS for Inhibitors of ATXN expression. Potency, µM (doses to about 56.7 µM), hits mostly cytotoxic. 400,000 compounds, 0.49% hits. S2 cells (HEK-293 line with an ATXN2-luciferase reporter) viability, CellTiter-Fluor protease fluorescence, 24 h; note: nearly all actives have a fitted effect of over 40% in size
ATXN2 expr inh = Primary qHTS for Inhibitors of ATXN expression | HEK-293 ATXN2-luciferase reporter, luminescence, 24 h | Potency, µM (doses to about 57 µM), for inactives: at the top dose activity change, negative = inhibition, usual class: inhibitors | 360,000 compounds, 0.72% hits | AID 1745845, 2022; note: % is set by controls: 0 for no effect and ±100 for the full control effect; nearly all actives have a fitted effect of over 55% in size
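ATXN2-luciferase reporter cells (luciferase flanked by upstream and downstream ATXN2 gene portions) were treated 24 h at 37 °C with compounds at up to 57 uM. SteadyGlo luminescence gave expression; GF-AFC fluorescence gave viability.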
HepG2 viability = qHTS for Inhibitors of TGF-b: Cytotox Counterscreen. HepG2 CAGA-GFP viability, ATP luminescence, 18 h. Potency, µM (top dose mostly 46.1 µM), for the others: at the top dose activity change, negative = cytotoxicity, usual class: cytotoxic. 410,000 compounds, 0.76% hits
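HepG2 CAGA-GFP cells (1000/well, DMEM with 1% FBS) received compound, then TGF-beta at 500 pg/mL final, and were incubated 18 hours at 37 degrees C. Viability was read by CellTiter-Glo luminescence. Media-only wells were set as complete cell-killing and DMSO as no toxicity.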
TGFb SMAD3 inh = qHTS for Inhibitors of TGF-b | HepG2 CAGA-GFP TGF-b/SMAD3 reporter, GFP fluorescence, 18 h; TGF-beta stimulated, 500 pg/mL final | Potency, µM (doses to about 46.1 µM), inactives show at the highest dose activity, negative = inhibition, most hits filed as inhibitors | 410,000 compounds, 1.2% hits | AID 588855, 2011; note: % is set by controls: 0 for no effect and ±100 for the full control effect; nearly all actives have a fitted effect of over 65% in size
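Per well, imaged GFP fluorescence of HEPG2 CAGA-GFP cells gives the signal; cells get compound, then TGF-beta (500 pg/mL final), 18 h at 37 degrees C; %Activity versus -TGF-beta and +DMSO controls.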
Nrf2 block = Nrf2 qHTS screen for inhibitors | 360,000 compounds, 2.1% hits | A549 ARE-Fluc reporter, luciferase luminescence, 18-24 h | Potency, µM (titrated, usually from 46 µM), for inactives: top-dose activity change, negative = inhibition, usual class: inhibitors; note: % is set by controls: 0 for no effect and ±100 for the full control effect; nearly all actives have a fitted effect of over 60% in size
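Nrf2 function is reported as luminescence of an ARE-controlled luciferase in A549 cells. Compounds were tested at several concentrations, and a CellTiter-Fluor read on the same wells flagged cytotoxicity.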
A549 tox = Nrf2 qHTS screen for inhibitors: counterscreen for cytotoxicity | A549 ARE-Fluc cells, CellTiter-Fluor viability, 18-24 h | 390,000 compounds, 0.16% hits | Potency, µM (doses to about 46 µM), without a hit: top-dose activity change, negative = cytotoxicity, actives largely listed as inhibitors; note: % is set by controls: 0 for no effect and ±100 for the full control effect
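A549 ARE_Fluc cells in 5% FBS OPTI-MEM were exposed to compounds in concentration-response for 18-24 h at 37 deg C. Viability was read by CellTiter-Fluor fluorescence (Ex 405/Em 525) after 30 min, before the luciferase read.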
Numbers without * were called inactive; i = inactive; u = inconclusive; x = no result shown; ! = a repeat was not active; [ ] = remark or other dose. Sampled rows, rich in hits. Any-hit rate of the full collection: about 3.8%. Calls come from the whole dose curve; as a rule, active = well fitted curve in the direction sought with a large enough effect; inconclusive = small, poorly fitted or top-dose-only effect, or another doubt; inactive = no such curve, though single readings can be large; an effect the other way counts as inactive or inconclusive. Potency is the fitted concentration of half-maximal effect.

SMILES | ATXN viability | ATXN2 expr inh | HepG2 viability | TGFb SMAD3 inh | Nrf2 block | A549 tox
Cc1cccc(C(=O)OCC(=O)c2c(N)n(CC(C)C)c(=O)n(C)c2=O)c1O | i | -16% | -6% | -5% | 18µM* | -15%
CCOC(=O)c1cccc(NC(=O)c2ccc(NC(=O)c3ccco3)cc2)c1 | i | -36% | -19% | -5% | 21µM* | -11%
Cc1ccc2occ(CC(=O)Nc3ccc(Cl)c(C(F)(F)F)c3)c2c1 | u | 25µM* | 13µM* | u | u | -12%
O=C(/C=C/c1cccc2ccccc12)c1ccncc1 | i | u | 11µM* | 11µM* | u | -4%
CCCCCCCNC(=O)C1(CC2CC(c3ccc(Cl)cc3)=NO2)CCN(C(=O)Cc2ccc(F)cc2)CC1 (stereo unspecified) | i | 0% | -4% | 0% | -2% | -7%
O=C1CC(c2ccc(Cl)cc2)CC(O)=C1C=NCc1ccc(Cl)c(Cl)c1 (stereo unspecified) | u | u | -39% | u | u | -24%
Cc1nnc(SCC(=O)N2CCCC2)n1-c1ccc(F)cc1 | i | -7% | 4.5µM* | 0% | 3% | 0%
O=C(O)c1cccc(CSc2nnc(-c3ccc(Cl)cc3)o2)c1 | i | x | -26% | -2% | 9.2µM* | -1%
COc1cccc(CNC(=O)CCc2c(C)nc3c(c(C)nn3-c3ccc(C)c(C)c3)c2C)c1 | i | 5% | -17% | -3% | -27% | 3%
Cc1cncn1CCc1nc2c3ccccc3nc(SCC(=O)Nc3ccc(F)cc3)n2n1 | i | 10% | -1% | 26% | x | 0%
CCC(C)(C)c1ccc(OCCCC[n+]2cccc(C)c2C)c(C(C)(C)CC)c1 | x | x | -132% | 10µM* | 5.8µM* | 12µM*
S=C1SCN(Cc2ccccc2)CN1Cc1ccccc1 | i | -18% | -52% | u | -16% | 0%
CC(C)(C)c1ccc(C(=O)Nc2cccc(C(=O)N3CCOCC3)c2)cc1 | i | -30% | -26% | -29% | 8.2µM* | u
CCCOc1ccc(CC2C(=O)Nc3ccc(Br)cc32)cc1 (stereo unspecified) | u | -24% | -95% | 11µM* | 10% | 5%
COc1cccc(Cn2c(=O)n(Cc3ccco3)c(=O)c3oc4ccccc4c32)c1 | x | x | -34% | -10% | 14% | 11%
CCOC(=O)c1c(-c2ccccc2)oc2ccc(NS(=O)(=O)c3ccc(OC)cc3)cc12 | x | x | -27% | 13µM* | u | -7%
c1ccc(CN2CCN(c3nc(NCc4ccco4)c4ccccc4n3)CC2)cc1 | i | u | -38% | u | 23µM* | u
CCc1ccc(NC(=O)CSC2=Nc3ccccc3C3=NC(CCC(=O)NCCc4ccccc4)C(=O)N23)cc1 (stereo unspecified) | x | x | -8% | u | x | -4%
COCCCNC(=S)N1CCN(c2nc(-c3ccccc3)cs2)CC1 | i | u | -32% | u | 12µM* | 1%
CCOc1ccc(C(=O)NCC(=O)Nc2ccc(N3CCOCC3)cc2)cc1OCC | i | 29% | 3% | 17% | 18% | 0%
COC(=O)c1ccccc1NC(=O)c1cc[n+](C)cc1 | i | 1% | 5.6µM* | 0% | -6% | 3%
Cc1cccc(C)c1-c1ccc(CN2C(CC(C)C)C(=O)N(Cc3cn(CCO)nn3)CCS2(=O)=O)cc1 (stereo unspecified) | 32µM* | 28µM* | -84% | u | u | -2%
Nc1nc2sc3c(c2cc1C(=O)N1CCOCC1)CCCC3 | i | 16% | 30% | 32% | 9% | -5%
Cc1ccc(Nc2nc(-c3ccccc3)nc3ccccc23)cc1 | u | u | -56% | u | x | -8%
O=C(Nc1cccc(C(F)(F)F)c1)Nc1ccc2snnc2c1 | i | u | -57% | 7.1µM* | 21µM* | u
SMILES | ATXN viability | ATXN2 expr inh | HepG2 viability | TGFb SMAD3 inh | Nrf2 block | A549 tox
CC1(C)SC(=S)N(/N=C/c2ccc(O)cc2)C1N(O)C(=O)Nc1ccc([N+](=O)[O-])cc1 (stereo unspecified) | u | -31% | -45% | u | 16µM* | u
CC1C(=O)N(Cc2cn(CCC3OCCCO3)nn2)CCS(=O)(=O)N1Cc1ccc(-c2ccc(F)cc2)cc1 (stereo unspecified) | u | u | -14% | -19% | x | x
O=C(N/N=C/c1ccc(O)cc1)c1cccc(N/N=C/c2ccc(O)cc2)c1 | i | -3% | -17% | 0% | 14% | -1%
Cc1oc(-c2ccccc2)nc1Cn1cccc1C1=NC(c2ccccc2)CO1 (stereo unspecified) | i | -29% | -31% | u | 21µM* | -9%
CN1CCN(S(=O)(=O)c2ccc(Br)c3nsnc23)CC1 | i | -8% | -4% | 0% | 7% | 6%
Cc1oc2c(C)c(O)ccc2c(=O)c1-c1cnn(-c2ccccc2)c1 | i | -6% | -73% | u | -7% | -8%
CCOc1ccc(OCc2cccc(C(=O)N3CCCC3)c2)cc1 | i | 7.9µM* | 1% | -14% | u | 1%
CCCOc1ccc(OC(=O)c2ccc(Br)o2)cc1 | i | -8% | 1% | -3% | 10% | -3%
S=C(NCCCN1CCOCC1)N1CCN(c2nc(-c3ccc(Cl)cc3)cs2)CC1 | x | 3.2µM* | 11µM* | 13µM* | 13µM* | u
CCOc1ccccc1CNC(=O)c1cccn1-c1nnc(N2CCCCC2)s1 | x | x | -35% | u | u | -3%
COc1ccc(NC(=O)/C=C\C(=O)N(c2ccc(C(C)C)cc2)C(C(=O)NCc2ccco2)c2ccc(C)cc2)cc1 (stereo unspecified) | x | x | -32% | u | x | u
COc1ccc(CN(C)CC(=O)Nc2cc(OC)c([N+](=O)[O-])cc2C)c(OC)c1 | i | -15% | -20% | -27% | u | -19%
COC(=O)c1ccc([C@H]2Nc3ccc(S(=O)(=O)Nc4cccc(C)c4)cc3[C@H]3C=CC[C@H]32)cc1 | u | -21% | -23% | 6.3µM* | 2% | -9%
Cc1ccc(CNC(=O)c2ccc3nc(SCc4ccc(F)cc4)[nH]c3c2)cc1 | u | u | -29% | u | u | -11%
COc1ccc(OC)c(-c2csc(NC(=O)CN3C(=O)C4CCCCC4C3=O)n2)c1 (stereo unspecified) | i | -12% | -40% | -4% | u | -2%
CCOc1ccc(C2c3c(ncn(-c4ccccc4)c3=N)Oc3ccc4ccccc4c32)cc1OCC (stereo unspecified) | x | x | x | x | 16µM* | 21µM*
CCCCCCCCCCCCCCCC[N+](C)(C)CCN(Cc1ccc(OC)cc1)c1ncccn1 | 25µM*! | 35µM*! | 10µM* | u | 21µM* | u
Cc1cc(N2CCN(C)CC2)nc2ccc(NC(=O)c3ccc(C(C)(C)C)cc3)cc12 | 16µM* | u | 13µM* | u | -7%[9.27 µM] | -11%
